Assay outcomes: PubChem, Broad Institute
C2C12 statin – suppression of simvastatin myotoxicity. hit rate 0.78% among 330,000. rescue of ATP level, % at 7.49 µM. C2C12 myotubes + simvastatin, ATP luminescence, 48 h; scaled: DMSO 0, geranylgeraniol control 100. AID 602340;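 active = mean ATP rescue above about 67%, or every replicate alone reaching that limit, limit read from the data, passing the limit was not always enough; inconclusive = no clear call, values can overlap the other calls; inactive = mean under the limit and some replicate under it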;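 note: myotubes were challenged with 10 µM simvastatin during compound exposure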
esBAF inh – inhibitors of esBAF chromatin remodeling in mouse ES cells; Bmi1-luciferase knock-in reporter, 24 h; 100% = twice the neutral-well signal; reporter increase, % at 12.5 µM; hit rate 2% among 350,000; AID 602393; in the data active = activation above about 40%; inconclusive = no clear call, values can overlap the other calls;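 note: 0% = median of the plate's neutral control wells and 100% = double that signal; a rise in the Bmi1 reporter signal indicates esBAF inhibition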
MITF act – increases MITF-driven TRPM1 promoter luciferase signal; SK-MEL-5 TRPM1-promoter luciferase, 24 h; % of positive control, neutral wells = 0; activation, % at 12.5 µM; hit rate 0.75% among 300,000; AID 588334;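 active = mean activation of at least 80% with every replicate also reaching 80%; inconclusive = mean reaches 80% but some replicate falls short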;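 note: 0% = neutral control wells and 100% = parthenolide positive control wells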
Wnt act – activators of Wnt/beta-catenin signaling; hit rate 1.2% among 300,000; activation, % at 9.35 µM; Wnt/beta-catenin reporter cell assay, activator, plate reader; in the data active = activation above about 30%, passing the limit was not always enough; inconclusive = no clear call, values can overlap the other calls;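 note: 0% = neutral control wells and 100% = positive control wells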
Starred values were filed as active, the others as inactive; ? = inconclusive; · = no result shown. Hits are enriched below; roughly 3% of the tested compounds scored in any of these assays.

SMILES	C2C12 statin	esBAF inh	MITF act	Wnt act
C[C@@H]1CN([C@H](C)CO)C(=O)Cc2cc(NC(=O)CCCCCC(=O)Nc3ccccc3N)ccc2O[C@H]1CN(C)CC1CC1	6.8	-0.2	·	·
COc1ccc(OCCSc2nc(N)cc(N)n2)cc1	38.4	67.1*	95.1*	1.9
Cc1ccc(NC(=O)c2ccc3c(c2)nnn3C)cc1	·	·	52.5	39.2*
CCOC(=O)c1sc(Nc2ccc(F)cc2)nc1C	·	·	24.6	-4.8
O=C(CCc1ccccc1)Nc1ccc(NC(=O)c2ccco2)cc1	10.9	15.6	21.7	3.5
Cn1c(=O)c2c(nc(Oc3ccc(-c4ccccc4)cc3)n2C)n(C)c1=O	-69.1	47.6*	4.9	-1.0
COc1ccc(C(=O)Nc2cc(C)on2)cc1	2.2	-7.0	33.9	46.9*
C[C@@H]1CCCCO[C@H](CN(C)Cc2ccc3c(c2)OCO3)[C@H](C)CN([C@H](C)CO)C(=O)c2cc(NS(=O)(=O)c3ccc(F)cc3)ccc2O1	·	-2.4	·	·
CCn1c(SCC(=O)Nc2ccc3c(c2)oc2ccccc23)nnc1-c1ccc(N)cc1	4.7	37.7	-11.5	4.1
COc1ccc(-n2ncc3c(Nc4cccc(C)c4)ncnc32)cc1	-71.8	35.0	120.2*	-2.9
Cc1ccccc1CNC(=O)Cc1ccccc1[N+](=O)[O-]	-1.1	41.6*	29.7	25.4
COc1ccc(NC(=O)/C=C/c2cccc(F)c2)cn1	·	·	31.1	36.0*
CCOC(=O)N1CCN(C(=O)c2ccc3c(=O)n(Cc4ccc(Cl)cc4)c(=S)[nH]c3c2)CC1	81.6*	19.8	5.7	·
CC(=O)c1c(C)[nH]c(C(=O)NCCc2cccc(C)c2)c1C	29.7	74.9*	64.3	8.9
C/C=C/c1cnc2c(c1)C(=O)N([C@@H](C)CO)C[C@H](C)[C@H](CN(C)S(=O)(=O)c1cn(C)cn1)O2	6.3	-2.1	·	·
C/C(=N\Nc1nc(C(C)(C)C)cs1)c1ccccc1	-30.5	11.1	60.8	13.3
CCn1nc(C(=O)OCC(=O)NCC(C)C)c2ccccc2c1=O	·	·	9.0	1.5
Cc1c(-c2nc(-c3cccnc3)no2)cccc1[N+](=O)[O-]	·	·	12.1	0.1
CCCc1ccc2oc(C(=O)N(C)Cc3ccn[nH]3)c(C)c2c1	-16.4	74.9*	43.7	6.7
CC(C)CC(=O)NC(=S)Nc1cccc(NC(=O)c2ccccc2)c1	·	·	-12.0	-0.8
O=C(NCC[C@H]1CC[C@@H](NC(=O)C2CCOCC2)[C@H](CO)O1)c1ccc(F)cc1	3.5	-4.3	·	·
Cc1cccc2sc(NC(=O)c3ccc(Cl)s3)nc12	-37.8	?	21.4	-2.1
CC(Oc1ccc(Cl)cc1Cl)C(=O)N(Cc1ccco1)C1CCS(=O)(=O)C1 (centres undefined)	115.3*	-2.4	-8.3	-2.0
COc1cc(S(=O)(=O)N2CCN(C(=O)c3ccccc3F)CC2)c(OC)cc1NC(C)=O	101.8*	-5.4	-3.1	·
O=C(CN1C(=O)CCC1=O)Nc1nc2c(F)cc(F)cc2s1	-16.3	-2.1	6.0	1.5
SMILES	C2C12 statin	esBAF inh	MITF act	Wnt act
Cc1csc(NC(=O)c2cc(C)oc2C)n1	0.6	62.8*	60.0	·
O=C(COC(=O)c1ccc(F)c(S(=O)(=O)N2CCCCC2)c1)NCc1ccc(F)cc1	1.4	-2.3	7.6	40.4*
COc1ccc(S(=O)(=O)Nc2cccc3c2O[C@H](CN(C)Cc2ccccc2)[C@@H](C)CN([C@@H](C)CO)C3=O)cc1	-1.8	-1.4	·	·
C[C@@H]1CN([C@@H](C)CO)C(=O)Cc2cc(NC(=O)Nc3ccc(F)cc3)ccc2O[C@H]1CN(C)Cc1ccc(Oc2ccccc2)cc1	13.0	4.6	·	·
Oc1ccc(Br)cc1-c1cc(-c2ccccc2Cl)[nH]n1	·	·	2.8	23.5
COC(=O)c1ccc2nc(Nc3nc4ccc(F)cc4s3)sc2c1	2.5	-44.1	-83.5	-13.9
O=C(c1cc2cc3ccc(Cl)cc3nc2o1)N1CCCCCC1	-106.5	31.8	101.9*	·
COc1cccc(-c2nc(-c3ccncc3)no2)c1	·	·	26.5	34.7*
O=C(CSc1nnc(NC(=O)c2ccccc2[N+](=O)[O-])s1)NC1CCCC1	-8.9	9.5	-7.1	0.7
O=C(Cc1ccccn1)NCC[C@@H]1CC[C@H](NS(=O)(=O)c2ccc(Cl)cc2)[C@H](CO)O1	-4.7	-2.4	·	·
